The text below walks through data of ChEMBL document CHEMBL3988442, “University of Dundee, Small-Polar-MMV Screening Library” (2021).

Structures are written as SMILES.

The target in this test is AMP-activated protein kinase, AMPK (Homo sapiens) (UniProt P54646+O43741+P54619+Q9UGJ0+Q9Y478+Q13131+Q9UGI9). The test is described as follows: AMP-dependent Kinase enzyme assay. An in vitro enzyme assay that detects ADP turnover that is directly proportional to AMPK activity. This uses naive AMPK that is activated during the assay with MK-8722. In kind it is functional. Details: scale not given: direction of the effect not stated beside the values. Particulars: 30 µM.
For the compound `Cc1ccccc1CNC(=O)CNc1ccc(OC2CCOC2)cc1` (stereo not given), the Percent Effect came to 10.2%.

Take `CC(C)N(Cc1ccccn1)C(=O)CN(C)C(=O)c1cccs1`: the Percent Effect amounted to 10.8%.

As for `Cn1ccnc1CNCCNc1ncc(Cl)cc1Cl`, the Percent Effect was -1.1%.

For the compound `CC(C)CN1C[C@@H](C(=O)O)C[C@@H](C(=O)NCc2ccncc2)C1`, the Percent Effect was -2.13%.

Take `CN(Cc1ccccc1)S(=O)(=O)N1C[C@H](C2CC2)[C@@H](N)C1`: the Percent Effect was -0.41%.

For the compound `c1cc(N2CCC(CN3CCOCC3)CC2)c2sccc2n1`, the Percent Effect is 2.28%.

Turning to `O=C(O)c1cnc(OCC2CC2)c(Cl)c1`, the Percent Effect was -1.49%.

Turning to `CC(C)c1nn(C)c(N(C)C)c1CNCc1ccnc(N(C)C)c1`, the Percent Effect was -12.6%.

Regarding `Cc1cc(CNCC2CNc3ccnn3C2)no1` (stereo not given), the Percent Effect is -2.57%.

Regarding `Cc1ccc(OCc2occc2C(=O)O)cc1`, the Percent Effect was 12.4%.

For the compound `Cc1cccc(CN2CCCC2c2cccc(Nc3nccs3)n2)c1` (stereo not given), the Percent Effect was 6.23%.

In the case of `CC(C)(C)C(=O)N1CCCC1(C(=O)N1CCCC1)c1cnccn1` (stereo not given), the Percent Effect is -4.87%.

In the case of `CCN(Cc1cnn(CC)c1)Cc1c(Cl)cncc1Cl`, the Percent Effect was 6.24%.

For `CCCn1nnnc1COC(=O)C1COc2ccccc2O1` (stereo not given), the Percent Effect stood at 3%.

`O=C(CN1CCC(c2nnc(C(F)(F)F)o2)CC1)NCc1ccccc1`: the Percent Effect worked out at 0.729%.

`Cc1nsc(N2CCCN(CC(=O)N(C)C3CC3)CC2)n1`: the Percent Effect came out at 7.25%.

On to `NC(=O)c1ccnc(N2CCCC(CO)(Cc3ccccc3)C2)c1` (stereo not given), for which the Percent Effect amounted to 11.6%.

For the compound `CN1CCN(CCOc2ccc(NC(=O)c3ccc[nH]3)cc2)CC1`, the Percent Effect came to 6.53%.

For `CCOCCC(=O)Nc1cccc(Cl)c1C(N)=O`, the Percent Effect was 1.82%.

`NC(=O)CN(Cc1ncc(-c2ccc(Cl)cc2)o1)C1CCCC1`: the Percent Effect is -5.3%.

Take `Cc1ccccc1S(=O)(=O)Cc1nsc(N(C)C)n1`: the Percent Effect was -0.34%.

Regarding `Cc1cc2n(n1)CC(CNCc1cc(C)on1)CN2` (stereo not given), the Percent Effect was -6.26%.

Consider `NC(=O)NC1CCN(Cc2ccc(Br)c(F)c2)CC1`, for which the Percent Effect turned out to be 4.07%.

In the case of `CC1(C)OC(=O)N(CCCOc2ccc(F)cc2)C1=O`, the Percent Effect was -0.642%.

With `Cc1cccc(-c2noc(Cn3nc(C(N)=O)ccc3=O)n2)c1`, the Percent Effect was 5.3%.

For `Cc1nc(CN(C)Cc2csc(-c3cccs3)n2)co1`, the Percent Effect came to 10.3%.

On to `Cc1ccc(-c2nc(C(=O)N(C)CC(=O)N3CCCC3)cs2)c(C)c1`, for which the Percent Effect stood at 1.55%.

Turning to `COCCN1CCN(C(=O)C(c2cccc(F)c2)N(C)C)CC1` (stereo not given), the Percent Effect is -5.71%.

Turning to `COc1ncnc(N)c1CNCc1ccccc1-n1cccn1`, the Percent Effect is -8.85%.

Take `N#CC1(NC(=O)c2ccc(F)cc2OC(F)F)CCOCC1`: the Percent Effect came out at 1.96%.

With `COc1ccc(S(=O)(=O)Nc2cccnc2-n2cncn2)c(C)c1`, the Percent Effect was -5.19%.

`CC(=O)Cn1c(C)cc(=O)c2cc(F)ccc21`: the Percent Effect turned out to be 10.5%.

As to `Cc1cc(Cl)c(C)c(S(=O)(=O)N2CCN(Cc3ccccn3)CC2)c1Cl`, the Percent Effect came to 1.09%.

For the compound `O=C1CCC(C(=O)N2CCC(Cn3cc(C4CCCC4)nn3)CC2)=NN1`, the Percent Effect was -8.82%.

As to `Cc1cc(CNCC2(O)CCOCC2)ccc1F`, the Percent Effect is -5.64%.

Take `OCC1(NCc2cccc(-n3cccn3)c2)CCOCC1`: the Percent Effect is -1.31%.

For the compound `O=C(CCOc1ccccc1F)N1CCC(O)CC1`, the Percent Effect stood at 3.95%.

Consider `CNC(=O)c1cn2cc(-c3cccc(Cl)c3)n(CC3CC3)c(=O)c2n1`, for which the Percent Effect was -3.37%.

Take `CC(CN1CCOCC1)NC(=O)N1CCN(S(C)(=O)=O)CC1` (stereo not given): the Percent Effect is 8.74%.

Regarding `Cc1nc2n(n1)CC(NCc1c(Cl)ccc3cccnc13)CC2` (stereo not given), the Percent Effect is 11.7%.
